Compound activity from PubChem.
CRE Fsk mod: modulators of forskolin-stimulated CRE signaling in CHO cells. hit rate 2.5% among 71,000. CHO CRE-bla reporter (cAMP response element driving beta-lactamase), forskolin EC10, beta-lactamase ratio. AID 662. Potency, µM (titrated, usually from 38.2 µM), for inactives: at the highest dose activity change, negative = inhibition, hits mostly activators; active = well fitted activation curve with a large enough effect in the signal ratio, with a control signal flat, not every such curve was filed as active; inconclusive = small, poorly fitted or top-dose-only effect, or effect the other way, or a change in a side signal; the % refers to the signal ratio; note: % of control where 0% means no effect
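Forskolin analogue NKH 477 at EC10 stimulated CRE-driven beta-lactamase in CHO cells alongside compound dilution series. Beta-lactamase was measured with CCF4, excitation 405 nm, emission ratio 460/530 nm.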
TSHR agonist: TSH receptor (human) agonism | P16473 | HEK293-CNG-TSHR cells (CNG channel as cAMP sensor), membrane potential dye, cAMP | Potency, µM (series often up to 57.1 µM), for the others: at the top dose activation, most hits filed as activators | hit rate 0.48% among 73,000; active = well fitted activation curve with a large enough effect in the main read-out, with a control signal flat, not every such curve was filed as active; inconclusive = small, poorly fitted or top-dose-only effect, or a change in a side signal; inactive = no such curve, though single readings can be large or run the other way; % of control where 0% means no effect;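 note: the control signal comes from parental cells without the receptor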
Target sequence (P16473 whole entry, looked up): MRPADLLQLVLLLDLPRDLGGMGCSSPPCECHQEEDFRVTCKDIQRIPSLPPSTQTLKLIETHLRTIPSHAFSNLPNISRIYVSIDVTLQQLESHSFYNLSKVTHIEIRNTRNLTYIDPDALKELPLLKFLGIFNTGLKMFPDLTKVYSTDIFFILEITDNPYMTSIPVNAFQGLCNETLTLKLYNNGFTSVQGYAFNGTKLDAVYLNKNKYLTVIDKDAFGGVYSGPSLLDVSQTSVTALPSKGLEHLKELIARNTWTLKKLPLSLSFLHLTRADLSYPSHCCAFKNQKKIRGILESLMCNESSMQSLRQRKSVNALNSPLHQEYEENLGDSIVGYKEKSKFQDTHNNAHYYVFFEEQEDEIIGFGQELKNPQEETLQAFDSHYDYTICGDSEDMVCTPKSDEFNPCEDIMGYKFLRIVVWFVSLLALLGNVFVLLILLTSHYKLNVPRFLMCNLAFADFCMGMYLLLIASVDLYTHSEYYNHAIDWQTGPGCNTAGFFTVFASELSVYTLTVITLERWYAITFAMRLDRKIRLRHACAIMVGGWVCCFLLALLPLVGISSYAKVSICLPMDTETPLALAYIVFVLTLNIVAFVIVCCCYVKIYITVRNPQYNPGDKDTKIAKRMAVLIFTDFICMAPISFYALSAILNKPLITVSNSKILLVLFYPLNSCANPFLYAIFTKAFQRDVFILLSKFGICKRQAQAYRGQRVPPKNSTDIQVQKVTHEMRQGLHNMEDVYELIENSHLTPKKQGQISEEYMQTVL
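cAMP rise detected as CNG-channel membrane depolarization by fluorescent dye (emission 590 nm), 30 min after compound, following 60 min dye loading containing 100 uM RO 20-1724 at room temperature. Cells: TSHR/CNG HEK 293, with parental CNG HEK 293 as control.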
HEK293 cAMP ctrl: raises cAMP in parental HEK293 cells, TSHR agonist counter-screen. hit rate 2.5% among 73,000. Potency, µM (series often up to 57.1 µM), without a hit: at the top dose activation, most hits filed as activators. parental HEK293 CNG cAMP sensor, membrane potential fluorescence; active = well fitted activation curve with a large enough effect; inconclusive = small, poorly fitted or top-dose-only effect; inactive = no such curve, though single readings can be large or run the other way; note: % of control where 0% means no effect; nearly all actives have a fitted effect of over 55% in size
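Parental HEK 293 cells stably expressing a modified CNG channel (no TSHR) report cAMP rise as membrane depolarization. Membrane potential dye with 100 uM RO 20-1724 was loaded for 60 min at room temperature, then compound added for 30 min; fluorescence read at 590 nm.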
IkB sig inh: IkB pathway inhibition in ABC-DLBCL cells; hit rate 0.04% among 110,000; Potency, µM (titrated, usually from 57.1 µM), inactives show top-dose IkBa stabilization activation; ABC-DLBCL IkBa-CBG/CBR dual luciferase ratio, 4 h; response scale: scaled: untreated 0%, proteasome inhibitor 100%; active = well fitted curve in the direction sought with a large enough effect in the signal ratio, not every such curve was filed as active; inconclusive = small, poorly fitted or top-dose-only effect, or a change in a side signal; the % refers to the signal ratio;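 note: the direction sought is a rising ratio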
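In this assay, an IκBα–CBG68 fusion accumulates when IKK-driven degradation is blocked; native CBR normalizes for cell number. OCI-Ly3 cells were treated 4 h with compound and doxycycline, then green and red light read after Chroma-Glo addition.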
Hsp90 Hop PPI: changes Hsp90-Hop TPR2A binding signal, up or down; AlphaScreen TPR2A-His6 binding biotin-Hsp90 C-terminal peptide; Potency, µM (series often up to 57 µM), for inactives: top-dose activity change, negative = inhibition; hit rate 0.44% among 71,000; AID 595; active = well fitted curve in either direction with a large enough effect; inconclusive = small, poorly fitted or top-dose-only effect, or another doubt; note: % is set by controls: 0 for no effect and ±100 for the full control effect
Active calls of the source: *; ? = inconclusive; nt = not tested or not shown; [ ] = dose if it differs, or a comment. Sampled rows, rich in hits. Any-hit rate of the full collection: about 3.5%. Potency is the fitted concentration of half-maximal effect.

SMILES | CRE Fsk mod | TSHR agonist | HEK293 cAMP ctrl | IkB sig inh | Hsp90 Hop PPI
C/C(CCN1CCCCc2nc(C)c(C)cc21)=N\OC[C@@H](O)COCc1ccco1 | nt | 5%[11.4 µM] | 11%[11.4 µM] | nt | nt
Cc1cc(C)n2nc(NCc3cccc(Br)c3)nc2n1 | ? | 1µM* | 1% | 6% | 0%
CCOC(=O)c1ccccc1NC(=O)c1ccc(NS(C)(=O)=O)cc1 | 13µM* | 1% | -5% | -2% | 1%
CCCCCCCCCC(=O)N[C@@H](CN1CCOCC1)[C@@H](O)c1ccccc1 | -2% | 11% | 24% | 4% | -11%
COc1cccc(C2C=C(c3ccc(Br)s3)Nc3ncnn32)c1OC (stereo not drawn) | ? | 20µM* | 14% | 1% | -7%
CCOC(=O)c1ccccc1NC(=O)CSc1nnc(Cc2cccn2C)n1-c1ccc(C)cc1 | ? | ? | 32µM* | ? | ?
Cc1nc(SCC#N)c2c(C)c(C)sc2n1 | 2µM* | nt | 30% | 1% | -2%
Cc1cccn2c(=O)c3cc(C(=O)NC(C)C)c(=N)n(Cc4ccncc4)c3nc12 | 13µM* | -5% | -11% | -1% | -5%
Cc1csc(SCC(=O)c2cc(C)n(Cc3cccs3)c2C)n1 | ? | ? | 16µM* | ? | 1%
COc1cc(NC(=O)Cc2ccc(Cl)cc2)ccc1NC(=O)c1ccco1 | -20% | 0% | -5% | 1% | 0%
COc1cccc(Cn2c(=O)c(-c3cccs3)nc3cnc(Nc4cccc(OC)c4)nc32)c1 | ? | ? | ? | 1%[11.4 µM] | 7.9µM*
COC(=O)C(C)Sc1nnc2cc(C)c3cc(C)cc(C)c3n12 (stereo not drawn) | nt | nt | nt | -2% | nt
CC(C)COc1cc(=O)[nH]c(SCC(C)C)n1 | 10µM* | ? | ? | -3% | -1%
CCCCCOc1ccccc1Cn1c(=O)oc2ccc(C)cc21 | nt | nt | nt | 0% | nt
CC(C)Cn1c(N)c(C(=O)COC(=O)c2ccc3ccccc3n2)c(=O)n(C)c1=O | 1.3µM* | 11% | 15% | ? | 0%
CCOC(=O)c1ccccc1NC(=O)CSc1nnnn1C1CCCCC1 | 8% | ? | 32µM* | ? | 15%
CN(C)c1nc(SCC#N)nc(N(C)C)n1 | ? | -2% | 9% | -2% | 0%
CN(C)CCn1c(C(=O)Nc2ccccc2)cc2ccccc21 | -3% | ? | 2µM* | 3% | -2%
COC(=O)COc1ccc(S(=O)(=O)NCc2ccco2)cc1Cl | -3% | 5% | 0% | 4% | -5%
O=C(Nc1ccc(O)c(-c2nc3ccccc3o2)c1)c1cccs1 | nt | nt | nt | 0% | nt
COc1cccc(Cn2c(=O)c(-c3ccc(Cl)cc3)nc3cnc(OC)nc32)c1 | 7.9µM* | ? | ? | 1%[11.4 µM] | -3%
COC(=O)C1=C(C)N(Cc2ccccc2)C2=C(C(C)=O)C(c3ccccc3)[C@@](O)(C(=O)OC)C(=O)N2C1c1ccccc1 (stereo partly drawn) | nt | -3%[11.4 µM] | 2%[11.4 µM] | nt | nt
c1ccc(Nc2ncnc3ccc(-c4cccnc4)cc23)cc1 | ? | 5% | 5% | -2%[11.4 µM] | 4%
COC(=O)c1cc(OC)c(OC)cc1NC(=O)c1ccco1 | 1.6µM* | ? | ? | -2% | ?
O=C(CN(Cc1ccc2c(c1)OCO2)C(=O)CSc1nc2ccccc2o1)NC1CCCCC1 | -14% | ? | 16µM* | ? | 1%
SMILES | CRE Fsk mod | TSHR agonist | HEK293 cAMP ctrl | IkB sig inh | Hsp90 Hop PPI
CCOC(=O)Nc1cc(OC)c(OC)cc1Cc1nccc2cc(OC)c(OC)cc12 | 6.3µM* | 11% | -2% | 3% | -3%
C=CCn1c(-c2cccs2)nc2nc3ccccc3nc21 | 10µM* | -11% | 10% | -2% | 13%
CC1CN(S(=O)(=O)c2ccc(C(=O)Nc3sc4c(c3C(N)=O)CCN(C)C4)cc2)CC(C)O1 (stereo not drawn) | 5% | ? | ? | 3% | 0%
CCOC(=O)c1c(NC(=O)CC)sc(C(C)=O)c1C | 13µM* | 7% | 16% | -1% | 5%
CCOC(=O)c1ccccc1NC(=O)CSc1ncc(C(=O)OCC)c(N)n1 | ? | ? | 20µM* | -1% | 6%
COc1cc(-c2nnc(-c3ccc(S(=O)(=O)c4ccccc4)cc3)o2)cc(OC)c1OC | 4µM* | 27% | 0% | 0% | 0%
COc1ccc(-c2nnc(-c3ccc(Br)o3)o2)cc1OC | ? | 5% | 15% | 0% | -2%
Cc1ccc(NC(=O)Cn2cc(C(=O)c3ccco3)c3ccccc32)cc1 | nt | nt | nt | 1% | nt
O=C(CSc1nnc(COc2ccccc2)n1Cc1ccco1)c1ccc(F)cc1 | 15% | ? | 16µM* | ? | -5%
CN1CCc2cc(Cl)c(O)cc2[C@@H](c2ccccc2)C1 | ? | ? | 25µM* | ? | -6%
Cc1ccc(Oc2cc(C)nc(-c3ccccc3O)n2)cc1 | ? | ? | ? | -1% | 23%
CC(=O)OC[C@@H]1O[C@@H](O/N=C2/C[C@@H](O)[C@@H](O)[C@@H]3[C@@H]4C(=O)N(C(C)(C)C)C(=O)[C@H]4CC[C@@H]23)[C@H](OC(C)=O)[C@H](OC(C)=O)[C@@H]1OC(C)=O | nt | 4%[11.4 µM] | 12%[11.4 µM] | nt | nt
Cc1ccc(S(=O)(=O)Nc2cccc(-c3cn4ccsc4n3)c2)cc1 | ? | 56% | 21% | ? | -16%
Cn1c(C(=O)OC(C(=O)NC2CCCCC2)c2ccncc2)cc2sccc21 (stereo not drawn) | -2% | ? | 16µM* | 2% | -3%
CCn1c(SCC(=O)N2CCc3ccccc3C2)nc2c1c(=O)n(C)c(=O)n2C | ? | 0% | 8% | 0% | -4%
Cc1ccc(CNC(=O)c2cc3c(=O)n4cccc(C)c4nc3s2)cc1 | nt | nt | nt | 4% | nt
COc1cccc([C@H]2Oc3ccc(OC)cc3/C(=N\OC[C@@H](O)[C@@H]3O[C@@H]4OC(C)(C)O[C@@H]4[C@H]3O)[C@@H]2O)c1 | nt | -8%[11.4 µM] | 1%[11.4 µM] | nt | nt
CCc1nc(N2CCCC(C)C2)c2oc3ccccc3c2n1 (stereo not drawn) | 10µM* | ? | 16µM* | 2% | 10%
COc1ccc(C(=O)c2coc3ccc(O)c(CN(C)C)c23)cc1 | -8% | ? | 32µM* | 3% | -5%
COc1ccc(CNc2ccnc(-c3cccnc3)n2)c(OC)c1 | ? | ? | ? | 0%[11.4 µM] | 1%
O=C(O)CCC(=O)N1CCN(c2cccc(Cl)c2)CC1 | -17% | 3% | 5% | 3% | -2%
Cn1c(=O)c2c(nc(SCC(=O)Nc3ccc(F)c(F)c3)n2Cc2ccccc2F)n(C)c1=O | nt | nt | nt | 0% | nt
